# Reference: PubChem BioAssay (NCATS)
# Inconclusive results are not listed. A call without a number means that no potency is given here. Values without a mark were called inactive. Activity calls are given as the source filed them. Calls come from the whole dose curve; as a rule, active = well fitted curve in the direction sought with a large enough effect; inconclusive = small, poorly fitted or top-dose-only effect, or another doubt; inactive = no such curve, though single readings can be large; an effect the other way counts as inactive or inconclusive.
# How the values were obtained:
# [1] = target: Cellular tumor antigen p53 (Homo sapiens) (UniProt P04637); experiment: Primary qHTS for small molecule compounds that upregulate eGFP-tagged delta133p53alpha (in N-terminal) cells. (AID 2060322); details: NCI-H358 eGFP-delta133p53alpha fluorescence, 24 h; activation: hits give high values; note: nearly all actives have a fitted effect of over 75% in size; note: potency is the fitted concentration of half-maximal effect;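 for activation: cells pre-induced with doxycycline then dosed without doxycycline; series mostly up to about 56 µM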
# Sequence of Cellular tumor antigen p53 (Homo sapiens) (P04637 whole entry, looked up): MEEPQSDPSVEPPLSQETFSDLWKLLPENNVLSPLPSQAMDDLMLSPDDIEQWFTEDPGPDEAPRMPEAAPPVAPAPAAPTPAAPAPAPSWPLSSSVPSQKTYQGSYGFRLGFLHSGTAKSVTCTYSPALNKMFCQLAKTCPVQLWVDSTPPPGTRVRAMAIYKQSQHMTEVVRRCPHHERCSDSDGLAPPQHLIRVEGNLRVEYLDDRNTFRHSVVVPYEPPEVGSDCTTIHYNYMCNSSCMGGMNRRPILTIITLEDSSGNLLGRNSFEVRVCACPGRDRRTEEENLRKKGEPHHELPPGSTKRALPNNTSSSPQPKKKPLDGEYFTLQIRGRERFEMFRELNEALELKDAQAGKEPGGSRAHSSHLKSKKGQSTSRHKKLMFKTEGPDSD
# Outline: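 NCI-H358 cells pre-induced 24 h with 10 ng/ml doxycycline for eGFP-delta133p53alpha, plated dox-free and exposed 24 h at 37C to titrated compounds. Fixed, Hoechst-stained; gated GFP peak intensity by laser scanning cytometry, normalized to DMSO (0%) and 57.5 uM 5-azacytidine (100%).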
# [2] = target: Aldehyde dehydrogenase, mitochondrial (Homo sapiens) (UniProt P05091); experiment: qHTS for Inhibitors of the Aldehyde Dehydrogenase Family (ALDH2) Primary screen (AID 2061308); note: nearly all actives have a fitted effect of over 55% in size
# [3] = target: Retinaldehyde dehydrogenase 3 (Homo sapiens) (UniProt P47895); experiment: qHTS for Inhibitors of the Aldehyde Dehydrogenase Family (ALDH1A3) Primary screen (AID 2061315)
Structure (SMILES),Potency [1],Potency [2],Potency [3],activation [1]
COc1ccc(F)cc1-c1cc(NC(=O)[C@@H]2CCCNC2)ncc1Cl,269 nM (active),inactive,inactive,
COc1cc(/C=C2\CCCN([C@@H](C)c3ccc(F)cc3)C2=O)ccc1-n1cnc(C)c1,,inactive,inactive,-22.3%
C=C1CCC2(OC1)OC1CC3C4CC=C5CC(O)CC(O[C@@H]6OC[C@H](OC(=O)C(O)C(C)CC)[C@H](O)[C@H]6O[C@@H]6O[C@@H](C)[C@H](O)[C@@H](O)[C@H]6O)C5(C)C4CCC3(C)C1C2C (some centres not stated),,inactive,inactive,11.6%
CC12CCC(OC3OC(CO)C(O)C(OC4OC(CO)C(O)C(O)C4O)C3O)CC1=CCC1C2CCC2(C)/C(=C3/COC(=O)C3)CCC12O (configuration not stated),,inactive,inactive,-13%
CC(NC(=O)CC(=O)O)C(=O)Nc1ccccc1C(N)=O (configuration not stated),,inactive,inactive,-3.05%
Cc1ccc(S(=O)(=O)NCc2ccc(C(=O)NCCN(Cc3ccccc3)C(C)C)cc2)cc1,,inactive,inactive,3.67%
CC12CC(c3ccoc3)OC(=O)C1CCC1(C)C2CCC(O)C1(C)O (configuration not stated),,inactive,inactive,23.7%
C=CC1C(OC2OC(CO)C(O)C(O)C2O)OC=C(C(=O)OC)C1CC(=O)OCC1C(C)C(O)CC1C(CO)COC(=O)CC1C(C(=O)O)=COC(OC2OC(CO)C(O)C(O)C2O)/C1=C\C (configuration not stated),,inactive,inactive,-16%
CC(CCC1(O)OC2CC3C4CC=C5CC(O[C@@H]6O[C@H](CO)[C@@H](O[C@@H]7O[C@H](CO)[C@@H](O)[C@H](O)[C@H]7O)[C@H](O)[C@H]6O[C@@H]6O[C@@H](C)[C@H](O)[C@@H](O)[C@H]6O)CCC5(C)C4CCC3(C)C2C1C)CO[C@@H]1O[C@H](CO)[C@@H](O)[C@H](O)[C@H]1O (some centres not stated),,inactive,inactive,12.5%
